Compound activity (PubChem BioAssay)
CBFb RUNX1 block: inhibitors of human CBF-beta and RUNX1 interaction; AlphaScreen CBFb-His/RUNX1-biotin binding, biochemical; Potency, µM (titrated, usually from 59.8 µM), inactives show at the top dose activity, negative = inhibition, hits mostly inhibitors; 230,000 tested, under 10 active; AID 1477; also: % of control where 0% means no effect
Target sequence (Q01196 whole entry, looked up): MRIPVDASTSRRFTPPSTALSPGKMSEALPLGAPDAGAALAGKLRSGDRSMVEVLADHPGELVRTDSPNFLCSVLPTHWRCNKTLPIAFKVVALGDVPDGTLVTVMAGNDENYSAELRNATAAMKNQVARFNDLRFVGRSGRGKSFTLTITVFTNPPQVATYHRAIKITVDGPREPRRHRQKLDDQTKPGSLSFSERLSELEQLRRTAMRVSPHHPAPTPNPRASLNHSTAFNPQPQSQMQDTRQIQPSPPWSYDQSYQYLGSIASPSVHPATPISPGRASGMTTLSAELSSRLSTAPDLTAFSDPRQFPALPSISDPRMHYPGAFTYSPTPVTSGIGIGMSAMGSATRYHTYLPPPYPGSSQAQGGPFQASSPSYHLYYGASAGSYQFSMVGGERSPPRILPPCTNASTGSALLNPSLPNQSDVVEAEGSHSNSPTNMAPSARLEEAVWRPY
Target sequence (Q13951 whole entry, looked up): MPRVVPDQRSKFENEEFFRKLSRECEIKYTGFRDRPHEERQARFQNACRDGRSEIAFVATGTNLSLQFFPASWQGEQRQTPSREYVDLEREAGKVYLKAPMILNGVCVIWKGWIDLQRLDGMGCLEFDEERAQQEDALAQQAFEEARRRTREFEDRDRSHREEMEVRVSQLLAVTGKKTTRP
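CBF-beta (His) and RUNX1 (biotin), 30 nM each; 20 min preassociation; + compound, 15 min; + beads 50 ng each (Ni, streptavidin), 90 min; RT; AlphaScreen read.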
HPGD block: inhibitors of human 15-hydroxyprostaglandin dehydrogenase (HPGD) | P15428 | purified HPGD, NADH fluorescence kinetic, PGE2 substrate | Potency, µM, for inactives: at the highest dose activity change, negative = inhibition, most hits filed as inhibitors | 150,000 compounds, 4.3% hits | AID 894; active = well fitted inhibition curve with a large enough effect, not every such curve was filed as active; inconclusive = small, poorly fitted or top-dose-only effect, or another doubt; inactive = no such curve, though single readings can be large or run the other way; also: potency is read from the fitted curve at half-maximal effect; % is scaled to controls: 0 for no effect and ±100 for the full control effect
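NADH formation kinetics: reaction with 30 uM PGE2 and 1 mM NAD+ (final), 20 nM enzyme, Tris-HCl pH 8 with Tween 20, after 15 min compound preincubation at room temperature. Fluorescence change, last versus first of five reads.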
HTT ATP protect: Huntington cell model cytoprotection by ATP luminescence. 230,000 compounds, 0.14% hits. PC12 HTT-Q103 induced, cytoprotection, ATP luminescence, 40 h. Potency, µM (top dose mostly 56.4 µM), inactives show cytoprotection (ATP increase), usual class: activators; also: potency is read from the fitted curve at half-maximal effect; % of control where 0% means no effect; nearly all actives have a fitted effect of over 45% in size
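Huntington model: PC12 line, ecdysone-inducible HTTQ103 exon1–GFP, tebufenozide 100 nM. Test articles in a dose series. Endpoint luminescence from cellular ATP.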
KDM4E inh: JMJD2E (human) inhibition; B2RXH2; JMJD2E catalytic domain, FDH-coupled NADH fluorescence (FDH is formaldehyde dehydrogenase); Potency, µM (highest dose often 57.1 µM), inactives show top-dose activity change, negative = inhibition, hits mostly inhibitors; 230,000 compounds, 1.6% hits; AID 2147; active = well fitted inhibition curve with a large enough effect, not every such curve was filed as active; inconclusive = small, poorly fitted or top-dose-only effect, or another doubt; inactive = no such curve, though single readings can be large or run the other way;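 also: potency is read from the fitted curve at half-maximal effect; 0% = wells with enzyme and -100% = buffer wells without enzyme; nearly all actives have a fitted effect of over 50% in size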
ALDH1A1 block: inhibitors of human aldehyde dehydrogenase 1A1; Potency, µM (series often up to 75.3 µM), without a hit: at the highest dose activity, negative = inhibition, most hits filed as inhibitors; Purified ALDH1A1, NADH fluorescence, propionaldehyde substrate; 220,000 compounds, 7.3% hits; P00352; active = well fitted inhibition curve with a large enough effect, not every such curve was filed as active; inconclusive = small, poorly fitted or top-dose-only effect, or another doubt; inactive = no such curve, though single readings can be large or run the other way;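 also: potency is read from the fitted curve at half-maximal effect; plate controls were no enzyme wells and a reference inhibitor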
HttQ103 aggreg: inhibitors of mutant huntingtin aggregate formation in PC12 cells. 220,000 compounds, 1.1% hits. AID 1688. Potency, µM (doses to about 46.1 µM), for inactives: at the highest dose activity change, negative = inhibition, actives largely listed as inhibitors. PC12 HttQ103-GFP aggregates, Acumen cytometry, 40 h; also: potency is read from the fitted curve at half-maximal effect; % is scaled to controls: 0 for no effect and ±100 for the full control effect; nearly all actives have a fitted effect of over 60% in size
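PC12 cells stably carrying ecdysone-inducible HTT exon 1 Q103–GFP were induced with tebufenozide (100 nM final) and treated with library compounds in titration. GFP aggregates in lysates were counted by laser scanning cytometry.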
Active calls of the source: *; [ ] = remark or other dose. Only some compounds are listed: those with a hit (about 9.8% of all), similar ones and a draw of the others. Unless noted, calls follow the shape of the dose curve; as a rule, active = well fitted curve in the direction sought with a large enough effect; inconclusive = small, poorly fitted or top-dose-only effect, or another doubt; inactive = no such curve, though single readings can be large; an effect the other way counts as inactive or inconclusive.

Results for Cn1c(CBr)c(C(=O)c2ccc([N+](=O)[O-])cc2)c(=O)n(C)c1=O ?
CBFb RUNX1 block: 3.0%; HTT ATP protect: 3.5%[10 µM]; KDM4E inh: -10.9%; HttQ103 aggreg: 8.0%[9.22 µM]

How did N#Cc1cccc(-c2cncnc2NCc2ccccc2)c1 do in these assays?
HTT ATP protect: -7.9%; ALDH1A1 block: 8.9%

Results for O=C(c1ccccc1Cl)N1CCc2ccccc2C1 ?
CBFb RUNX1 block: 6.5%; HPGD block: 4.47µM*; HTT ATP protect: -8.0%[10 µM]; KDM4E inh: -3.2%; ALDH1A1 block: inconclusive; HttQ103 aggreg: inconclusive

Results for O=c1c2c3c(sc2ncn1/N=C/c1ccco1)CCCC3 ?
CBFb RUNX1 block: -4.1%; HPGD block: -3.8%; HTT ATP protect: -7.0%; KDM4E inh: -0.6%; ALDH1A1 block: inconclusive; HttQ103 aggreg: -23.2%

Results for O=C(CCc1nnc(CCCCc2ccccc2)o1)N1CCCC(O)C1 (stereo not drawn) ?
CBFb RUNX1 block: -5.4%; HTT ATP protect: 14.9%[10 µM]; KDM4E inh: 6.2%; HttQ103 aggreg: 9.1%[9.22 µM]

Results for CN(Cc1cccs1)C(=O)/C=C/c1ccccc1[N+](=O)[O-] ?
CBFb RUNX1 block: inconclusive; HTT ATP protect: -62.4%; KDM4E inh: -7.5%; ALDH1A1 block: 3.16µM*; HttQ103 aggreg: inconclusive

Results for CCCCC(=O)/C=C/n1c(=S)oc2ccccc21 ?
CBFb RUNX1 block: 4.0%; HPGD block: inconclusive; HTT ATP protect: 9.9%[10 µM]; KDM4E inh: 0.8%; ALDH1A1 block: 11.2µM*; HttQ103 aggreg: inconclusive

Results for CCOc1cccc(/C=N/NC(=O)c2cc(-c3cccn3C)n[nH]2)c1O ?
CBFb RUNX1 block: inconclusive; HTT ATP protect: -39.0%[10 µM]; KDM4E inh: 31.6µM*; ALDH1A1 block: 6.6%; HttQ103 aggreg: inconclusive

How did COC(=O)c1ccc(C(NC(=O)OCc2ccccc2)/C(=C/[C@@H](C)C(=O)Nc2ccccc2)c2cccnc2)cc1 (stereo partly drawn) do in these assays?
CBFb RUNX1 block: 3.4%; HPGD block: -5.4%; HTT ATP protect: -4.8%; KDM4E inh: -2.3%; ALDH1A1 block: 2.4%

How did Cc1ccc(/C=c2\sc3nc(-c4cccnc4)nn3c2=O)cc1 do in these assays?
CBFb RUNX1 block: -0.9%; HPGD block: -12.2%; HTT ATP protect: -3.0%; KDM4E inh: 2.9%; ALDH1A1 block: -3.3%; HttQ103 aggreg: 3.4%

What do the screens show for `Nc1nc(CCl)nc(Nc2cccc3ccccc23)n1`?
CBFb RUNX1 block: -17.0%; HTT ATP protect: -2.7%[10 µM]; KDM4E inh: 5.4%; HttQ103 aggreg: -10.3%[9.22 µM]

Results for COc1ccc(S(=O)(=O)N(C)CC(=O)NCc2ccco2)cc1 ?
CBFb RUNX1 block: 3.0%; HPGD block: -18.8%; HTT ATP protect: 9.0%; KDM4E inh: 2.0%; ALDH1A1 block: 35.5µM*; HttQ103 aggreg: 8.5%

How did OC(CN1CCN(c2ccccc2)CC1)c1ccc2c(c1)CCN2 (stereo not drawn) do in these assays?
CBFb RUNX1 block: -0.1%; HPGD block: -5.8%; HTT ATP protect: -16.4%; KDM4E inh: 4.7%; ALDH1A1 block: 7.08µM*; HttQ103 aggreg: 19.6%

Results for COc1cc(/C=N/N2C(=O)C3C4C=CC(CC4)C3C2=O)ccc1O (stereo not drawn) ?
CBFb RUNX1 block: 0.4%; HTT ATP protect: -40.6%; KDM4E inh: inconclusive; ALDH1A1 block: 14.1µM*; HttQ103 aggreg: -12.4%

Results for CCCCOc1ccc(C(=O)NNC(=S)NC(=O)CC)cc1 ?
CBFb RUNX1 block: 0.3%; HPGD block: -1.7%; HTT ATP protect: 4.1%[10 µM]; KDM4E inh: -4.5%; ALDH1A1 block: -1.6%; HttQ103 aggreg: inconclusive

How did Cc1ccc(S(=O)(=O)NC(=O)Nc2nccs2)cc1 do in these assays?
CBFb RUNX1 block: -1.8%; HTT ATP protect: 24.5%[10 µM]; KDM4E inh: 2.5%; HttQ103 aggreg: 8.7%[9.22 µM]

What do the screens show for `COc1cccc(CNC(=O)c2cc3c(C)nc4ccccc4c3o2)c1`?
CBFb RUNX1 block: -2.7%; HPGD block: -10.0%; HTT ATP protect: -66.5%; KDM4E inh: -14.8%; ALDH1A1 block: 5.6%; HttQ103 aggreg: 10µM*

Results for O=C1/C(=C/c2ccccc2)[C@@H](NC2CCCCC2)c2ccccc21 ?
HPGD block: -20.5%; HTT ATP protect: -67.1%[10 µM]; ALDH1A1 block: -13.0%[13.5 µM]

What do the screens show for `CC(NC(=O)c1cc2c(s1)CCCC2)C(C)(C)C` (stereo not drawn)?
CBFb RUNX1 block: -1.7%; HPGD block: 14.1µM*; HTT ATP protect: 10.9%; KDM4E inh: 3.3%; ALDH1A1 block: -4.4%; HttQ103 aggreg: 0.5%

What do the screens show for `COC(=O)CN1C(=S)N(c2ccc(Cl)cc2)C(=O)C1CC(=O)Nc1ccc(Cl)cc1` (stereo not drawn)?
CBFb RUNX1 block: 7.4%; HPGD block: 31.6µM*; HTT ATP protect: -3.6%; KDM4E inh: inconclusive; ALDH1A1 block: -4.6%; HttQ103 aggreg: -9.0%

How did CN(C)c1ccc(C(CN)c2c[nH]c3ccccc23)cc1 (stereo not drawn) do in these assays?
CBFb RUNX1 block: inconclusive; HTT ATP protect: -40.8%; KDM4E inh: -24.3%; ALDH1A1 block: 15.8µM*; HttQ103 aggreg: -19.7%

Results for Cc1sc(NC(=O)CCl)c(C(=O)c2ccccc2)c1C ?
CBFb RUNX1 block: -5.3%; HPGD block: 28.2µM*; HTT ATP protect: -57.3%[10 µM]; KDM4E inh: -1.5%; ALDH1A1 block: 0.708µM*; HttQ103 aggreg: inconclusive

What do the screens show for `CCOc1ccc2c(c1)[N+](C)(C)C(C)(C)C=C2C`?
CBFb RUNX1 block: 7.0%; HTT ATP protect: -47.2%; KDM4E inh: -11.1%; ALDH1A1 block: -1.6%; HttQ103 aggreg: inconclusive

How did O=C(CNC(=O)C(c1ccccc1)c1ccccc1)OCc1ccccc1 do in these assays?
CBFb RUNX1 block: 3.9%; HTT ATP protect: 13.9%[10 µM]; KDM4E inh: 1.2%; ALDH1A1 block: -4.2%; HttQ103 aggreg: 12.8%[9.22 µM]

What do the screens show for `CC(C)C[C@@H](C=O)NC(=O)[C@H](CC(C)C)NC(=O)[C@H](CC(C)C)NC(=O)OCc1ccccc1`?
CBFb RUNX1 block: 20.2%; HTT ATP protect: 20.6%; ALDH1A1 block: 14.1µM*

What do the screens show for `CCCCN(C(=O)CNC(=O)c1ccco1)C(C(=O)NC1CCCC1)c1ccc(OC)cc1` (stereo not drawn)?
CBFb RUNX1 block: 2.5%; HPGD block: -16.7%; HTT ATP protect: -22.7%; KDM4E inh: 6.7%; ALDH1A1 block: -1.4%; HttQ103 aggreg: inconclusive

Results for Cc1cc(C)n2nc(C(=O)N3CCCC(CNS(=O)(=O)c4cccs4)C3)cc2n1 (stereo not drawn) ?
CBFb RUNX1 block: 2.4%; HTT ATP protect: 27.9%[10 µM]; KDM4E inh: inconclusive; ALDH1A1 block: inconclusive; HttQ103 aggreg: 26.1%[9.22 µM]

How did Cc1ccc(N2C(=O)C3C4C=CC(CNC(=S)Nc5ccc(Cl)cc5)(O4)C3C2=O)cc1 (stereo not drawn) do in these assays?
CBFb RUNX1 block: -0.4%; HPGD block: inconclusive; HTT ATP protect: 13.9%[10 µM]; KDM4E inh: 2.6%; ALDH1A1 block: 0.316µM*; HttQ103 aggreg: -7.4%
